# Bioassay records (PubChem)
# The list is not random: actives were taken first. Their share in the collection is about 7.4%.
# Rab9 prom act – activates the Rab9 promoter; AID 485297; 2.8% of 320,000 active; Potency, µM (highest dose often 9.22 µM), inactives show at the highest dose activation, negative = inhibition, usual class: activators; Huh7 Rab9 promoter-luciferase reporter, luminescence, 24 h; also: % of control where 0% means no effect; nearly all actives have a fitted effect of over 60% in size
#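 Using Huh7 cells stably transfected with Rab9 promoter–luciferase, compounds were incubated 24 h at 37 °C, 5% CO2; luciferase luminescence was read 10 min after reagent addition.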
# FLuc modulator – counter-screen for miR-21 project: firefly luciferase inhibitors or activators. purified FLuc, Km substrates, luminescence inhibition. Potency, µM (titrated, usually from 57.5 µM), for inactives: at the highest dose activity change, negative = inhibition, most hits filed as inhibitors. AID 588342. 6.9% of 360,000 active. P08659;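 also: plate controls were vehicle for no effect and reference inhibitor for full effect; nearly all actives have a fitted effect of over 55% in size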
# Target sequence (P08659 whole entry, looked up): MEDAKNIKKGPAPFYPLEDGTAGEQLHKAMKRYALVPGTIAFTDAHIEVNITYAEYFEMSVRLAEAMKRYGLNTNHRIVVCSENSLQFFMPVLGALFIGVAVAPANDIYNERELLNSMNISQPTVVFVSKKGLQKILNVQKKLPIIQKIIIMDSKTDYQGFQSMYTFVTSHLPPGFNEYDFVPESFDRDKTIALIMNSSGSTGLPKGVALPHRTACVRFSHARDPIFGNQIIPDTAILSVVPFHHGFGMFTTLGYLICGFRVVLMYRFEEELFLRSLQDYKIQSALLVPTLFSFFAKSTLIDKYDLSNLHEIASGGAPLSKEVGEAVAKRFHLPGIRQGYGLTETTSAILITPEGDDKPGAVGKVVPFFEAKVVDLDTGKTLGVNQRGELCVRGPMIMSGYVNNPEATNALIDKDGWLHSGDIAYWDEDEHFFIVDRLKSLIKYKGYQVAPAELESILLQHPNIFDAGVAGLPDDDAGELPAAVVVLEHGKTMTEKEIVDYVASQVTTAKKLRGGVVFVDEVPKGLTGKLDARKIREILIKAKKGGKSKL
#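 Biochemical qHTS of compounds, final roughly 60 µM downward over six points, against 10 nM purified firefly luciferase using Km concentrations of substrates (10 uM D-luciferin, 10 uM ATP) in Tris acetate pH 7.5 buffer; luminescence output.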
# NPC1 promoter act – NPC1 promoter activation; 2.4% of 320,000 active; Potency, µM (top dose mostly 9.22 µM), inactives show at the highest dose activation, usual class: activators; Huh7 NPC1 promoter luciferase reporter, 24 h; also: % of control where 0% means no effect; nearly all actives have a fitted effect of over 60% in size
#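 Cells: Huh7 expressing luciferase under the NPC1 promoter, 1500/well. Seeded 2 h, compound added, incubated 24 h at 37 °C. Luciferase reagent, 10 min ambient, then luminescence.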
# ELG1 genotoxic – induces genotoxicity in HEK293T cells with luciferase-tagged ELG1; 1.3% of 330,000 active; Potency, µM (titrated, usually from 46 µM), for inactives: at the top dose activity change, positive = activation, actives largely listed as activators; HEK293T ELG1-luciferase reporter, luminescence, 16 h; also: % of control where 0% means no effect; nearly all actives have a fitted effect of over 60% in size
#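 Cells (2,000/well) expressing the ELG1-luciferase fusion are dosed by pin tool and kept 16 hr at 37 °C, 5% CO2. Signal comes from ONE-Glo luciferase reagent after 30 min at room temperature.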
# SMN2 splice enh – enhancers of SMN2 splice variant expression. HEK293 SMN2-luciferase splicing reporter, luminescence, 30-36 h. Potency, µM (top dose mostly 46.1 µM), inactives show at the highest dose activity change, positive = activation, usual class: activators. 2.8% of 210,000 active; also: % of control where 0% means no effect; nearly all actives have a fitted effect of over 55% in size
#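 HEK293 cells carry an SMN2 […]–luciferase reporter in which exon 7 inclusion puts luciferase in frame. Cells were plated 10-12 h before compound addition, then incubated 30-36 h at 37C. ONE-Glo luminescence was read; sodium butyrate at 4.5 mM final served as control.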
# Starred values were filed as active, the others as inactive; ? = inconclusive; · = no result shown; [ ] = another dose, or the depositor's remark. Calls follow the shape of the dose curve; as a rule, active = well fitted curve in the direction sought with a large enough effect; inconclusive = small, poorly fitted or top-dose-only effect, or another doubt; inactive = no such curve, though single readings can be large; an effect the other way counts as inactive or inconclusive. Potency is read from the fitted curve at half-maximal effect.
SMILES,Rab9 prom act,FLuc modulator,NPC1 promoter act,ELG1 genotoxic,SMN2 splice enh
O=C(CN1CCCC1)Nc1ccc(NC(=O)Nc2ccccc2Cl)cc1,19%,21µM*,16%,?,19%
Cc1cccc(-n2cnc3cc(C(=O)NCc4ccccc4Cl)ccc32)c1,·,-15%,·,·,·
COc1ccc(NC(=O)CN(C)C(=O)c2cc(-c3ccc(OC)cc3)nc3ccccc23)cc1,13%,8.5µM*,10%,-27%,·
Cc1cc(C(=O)COC(=O)C2=NNC(=O)CC2)c(C)n1-c1ccccc1,4%,1.9µM*,-4%,4%,-4%
COc1ccc(NCC(=O)N/N=C/C=C/c2ccccc2[N+](=O)[O-])cc1,-2%,-17%,-3%,-5%,12%
CCc1ccc(N2CC(C)Cn3c2nc2c3c(=O)[nH]c(=O)n2C)cc1 (stereo not drawn),-4%,-2%,-2%,-1%,·
Cc1ccc2nc3ccc(N4CCCC4)nn3c(=O)c2c1,1.6µM*,11µM*,2.2µM*,?,16µM*
C/C(=N\Nc1nc2ccccc2s1)c1ccc2c(c1)OCO2,?,9.5µM*,27%,?,18µM*
O=C(c1cc(-c2ccc(Cl)cc2)nc2ccccc12)N1CCC1,-4%,?,0%,-15%,·
O=C(/C=C/NCC(=O)c1ccccc1)c1ccc(Br)cc1,13%,-17%,9%,4%,11%
Cc1c(CCNC(=O)c2c(F)cccc2F)sc2nc(-c3ccc(F)cc3)nn12,·,-7%,·,·,·
O=C(Nc1cccc(C(F)(F)F)c1)c1cc(-c2ccc(F)cc2)on1,-3%,?,-1%,?,11%
O=C(NC1CC1)c1ccc2c(Cl)c3c(nc2c1)CCCC3,-5%,13µM*,0%,0%,-19%
COCCN(CCOC)C(=O)c1cc2sc3ccccc3c2s1,9%,-16%,-2%,7%,-18%
O=C(Cn1c(SCc2ccccc2F)nc2cccnc21)Nc1ccc(F)c(Cl)c1,·,27µM*,·,·,·
CCOc1ccccc1NC(=O)C1CCCN(S(=O)(=O)c2ccc(-n3cnnn3)cc2)C1 (stereo not drawn),-1%,1%,4%,-12%,·
O=C(Nc1ccccc1)Nc1cccc(-c2nnco2)c1,17%,15µM*,3%,-3%,·
O=C(NN=C1CCCCCC1)c1cn(-c2ccccc2)nc1-c1ccccc1,1%,15µM*,-3%,0%,-29%
Cc1csc(NC(=O)c2sc3nc(-c4cccs4)ccc3c2N)n1,-37%,3.8µM*,-31%,?,-5%
Cc1cccc(NC(=O)c2ccc3c(c2)CCN3S(C)(=O)=O)c1,?,15µM*,?,?,·
O=C(NCC1CCCO1)c1sc2cc(Cl)ccc2c1Cl (stereo not drawn),2µM*,11µM*,3.2µM*,?,13µM*
O=C(Nc1ccc(N2CCN(c3ccc(C(F)(F)F)cn3)CC2)nc1)c1cccs1,-8%,-4%,1%,?,·
Cc1ccc(-c2nc(Nc3ccccc3)n[nH]2)cc1,0.71µM*,1.7µM*,0.89µM*,0.65µM*,3.5µM*
O=C(Nc1ccc(-c2nnc(-c3ccccc3)o2)cc1)C(F)(F)F,1.3µM*,?,1.6µM*,?,·
Cn1c2cc(B(O)O)sc2c2cnn(Cc3ccc(F)cc3F)c(=O)c21,2%,-9%,-13%,·,·
SMILES,Rab9 prom act,FLuc modulator,NPC1 promoter act,ELG1 genotoxic,SMN2 splice enh
Cc1ccc(C(=O)N2CCN(Cc3cc(=O)n4nc(-c5ccccc5)sc4n3)CC2)cc1,·,4%,·,·,·
CCc1ccc(NC(=O)Cc2ccc(OC)cc2)cc1,3%,?,18%,13%,?
O=C(COc1ccccc1Cl)c1ccc2c(c1)CCCC2,3.5µM*,11µM*,?,?,14µM*
CCC1CCCCN1CCCNC(=O)c1ccc(CS(=O)(=O)Cc2ccc(Cl)cc2)o1 (stereo not drawn),0%,5%,-1%,0%,·
O=c1oc2c(O)cccc2cc1-c1nc2ccccc2[nH]1,0.79µM*,0.67µM*,0.56µM*,?,·
CCCCn1cc2c(c1-c1ccc(Br)cc1)c(=O)n(C)c(=O)n2C,·,0%,·,·,-14%
CSc1ccc(CN(C)C(=O)c2cc3ccccc3o2)cc1,-1%,17µM*,22%,8%,·
O=C(CNc1ccccc1F)N/N=C/C1CC=CCC1 (stereo not drawn),-3%,-11%,-2%,2%,1%
CCc1nnc(NS(=O)(=O)c2ccc(NC(=O)OC)cc2)s1,-8%,4%,-1%,3%,-1%
COc1ccc(C(=O)N/N=C/c2ccccn2)cc1OC,9%,-6%,-1%,-1%,·
CC(C)(C)C(=O)Nc1nc(-c2ccc3c(c2)OCO3)cs1,2.8µM*,7.6µM*,3.5µM*,2.3µM*,?
O=C(N/N=C/c1c[nH]c2ccccc12)c1sc2ccccc2c1Cl,?,12µM*,12%,?,?
COc1ccccc1CC(=O)Nc1ccc(-c2noc(COc3cccc(C)c3C)n2)cc1,-3%,6%,-4%,3%,-31%
CC(=O)c1ccccc1NC(=O)CSc1nnc(Cc2csc(C)n2)o1,-2%,-17%,3%,2%,·
CN1CCN(c2nc(-c3ccc(Cl)s3)cs2)CC1,?,17µM*,13%,15%,11%
CCN(C(=O)c1nn(-c2ccc(C)cc2)c(=O)c2c1c1ccccc1n2C)c1ccc(F)cc1,·,-1%,·,·,0%
O=S(=O)([N-]c1nc2ccccc2nc1-n1cc[n+](Cc2ccccc2)c1)c1ccc(Br)cc1,-1%,-1%,1%,?,·
CCOC(=O)N1CCc2c(sc(NCc3cccc(F)c3)c2C(=O)Nc2ccc(OCC)cc2)C1,·,24µM*,·,·,·
Fc1ccccc1N1CCN(c2ncnc3onc(-c4ccc(Cl)cc4)c23)CC1,·,-6%,·,·,6%
CN1N=C2c3ccccc3CCC2C1c1ccc(F)cc1 (stereo not drawn),2.5µM*,?,?,17%,·
CCN(CC)c1ccc(/C=N/N2CCOCC2)c(O)c1,3.5µM*,13µM*,?,?,8.9µM*
COc1cccc2cc(-c3nnc(Nc4ccccc4C)s3)c(=O)oc12,·,0.34µM*,·,·,·
COc1ccc(C(CNC(=O)c2ccc(-c3nc4ccccc4s3)o2)N2CCCC2)cc1 (stereo not drawn),1%,19µM*,-1%,-3%,·
COc1cc(OC)c(C(=O)O/N=C(\N)c2cccc(C)c2)cc1OC,1%[1.84 µM],?,4%,6%,·
O=C(Nc1ccc(CN2CCOCC2)cc1)c1ccc2ccccc2c1,1.4µM*,8.5µM*,1µM*,?,·
COc1ccc(Nc2ccnc(Nc3ccc(OC)cc3)n2)cc1,?,7.6µM*,?,-4%,15%
Nc1ccc2nn(-c3ccc(F)cc3)nc2c1,1.4µM*,4.3µM*,0.89µM*,3.3µM*,·
CCOC(=O)c1sc(=NC(=O)c2ccco2)n(C)c1C,?,15µM*,-12%,4%,14µM*
CC(C)Oc1ccccc1-c1cc(C(=O)N/N=C/c2cccnc2)c2ccccc2n1,-4%,?,-10%,-13%,·
